# Data as given in the supplement of paper PMC10849652.
# About 7,900 targets were measured; listed, in parts, are those with a hit and a random draw of the rest. About 0.6% of all pairs of compound and target were hits. Values without a mark were called inactive.
# Key:
# Experiment in all cases: log2 fold change, soluble protein after heating vs DMSO (PISA); higher = thermal stabilisation; K562 cells, 10 uM, 30 min; active = over 0.2 and 3.5 SD of the protein, either way, in both replicates (recomputed)
# [1] = compound: C1COCCN1CCN2C3=CC=CC=C3N=C2NC(=O)C4=CC(=CC=C4)[N+](=O)[O-] [IRAK-1-4 Inhibitor I]
# Procedure, shortened: (§1)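 K562 cells at 2×10^6 cells/mL were given 10 μM compound for 30 min. Aliquots then went through 3 min of heating across 48°C-58°C, were pooled, and were extracted in PBS with 0.5% NP-40 at 4°C, and the supernatant after 21,000xg for 90 min was quantified by TMTpro 16plex LC-MS/MS with channel sums equalised. Thermal stability relative to control samples, from duplicates, is given as log2 fold change.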
# [2] = compound: C=CC(=O)N1CCC[C@@H](n2nc(-c3ccc(Oc4ccccc4)cc3)c3c(N)ncnc32)C1 [ibrutinib]
# Procedure, shortened: as §1
# [3] = compound: CC(=O)c1cnc2ccc(-c3cc(Cl)c(O)c(Cl)c3)nc2c1N[C@H]1CC[C@H](CN(C)C)CC1
# Procedure, shortened: as §1
# [4] = compound: CC(C)(C)Cn1c(N)nc2ccc(-c3[nH]c(C(C)(C)C)nc3-c3ccc(F)cc3)nc21 [ralimetinib]
# Procedure, shortened: as §1
# [5] = compound: CC(C)(O)CC(=O)NCCn1ccc2ncnc(Nc3ccc(Oc4cccc(C(F)(F)F)c4)c(Cl)c3)c21
# Procedure, shortened: as §1
# [6] = compound: CC(C)C1=C2N=C(C=C(N2N=C1)NCC3=CC=CC=C3)NCCCCCCN
# Procedure, shortened: as §1
# [7] = compound: CC(C)C[C@@H](C=O)NC(=O)[C@H](CC(C)C)NC(=O)[C@H](CC(C)C)NC(=O)OCc1ccccc1
# Procedure, shortened: as §1
# [8] = compound: CC(C)N(C[C@H]1O[C@@H](n2cnc3c(N)ncnc32)[C@H](O)[C@@H]1O)[C@H]1C[C@@H](CCc2nc3cc(C(C)(C)C)ccc3[nH]2)C1 [pinometostat]
# Procedure, shortened: as §1
# [9] = compound: CC1=C(C(CC(=O)N1)C2=CC=C(C=C2)C(F)(F)F)C(=O)NC3=C(C=C4C(=C3)C=NN4)F
# Procedure, shortened: as §1
# [10] = compound: CC1=C(C2=C(C=C1)C(=O)C3=CC=CC=C3N2CCCN)C
# Procedure, shortened: as §1
# UniProt Q13356, sequence (Q13356 whole entry, looked up): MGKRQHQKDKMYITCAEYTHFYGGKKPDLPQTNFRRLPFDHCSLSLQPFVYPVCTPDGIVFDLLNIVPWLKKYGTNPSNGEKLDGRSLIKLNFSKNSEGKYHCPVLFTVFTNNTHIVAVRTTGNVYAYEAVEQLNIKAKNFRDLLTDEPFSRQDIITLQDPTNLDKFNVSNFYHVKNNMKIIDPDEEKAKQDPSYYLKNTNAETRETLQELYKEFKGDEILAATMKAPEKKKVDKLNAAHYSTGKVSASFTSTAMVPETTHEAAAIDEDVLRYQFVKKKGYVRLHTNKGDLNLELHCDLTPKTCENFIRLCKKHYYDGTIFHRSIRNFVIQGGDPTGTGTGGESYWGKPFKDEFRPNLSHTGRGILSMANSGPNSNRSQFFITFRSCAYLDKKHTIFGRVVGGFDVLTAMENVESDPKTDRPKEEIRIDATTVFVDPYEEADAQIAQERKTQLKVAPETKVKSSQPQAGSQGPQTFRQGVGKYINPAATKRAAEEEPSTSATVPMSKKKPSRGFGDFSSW
# UniProt Q86TP1, sequence (Q86TP1 whole entry, looked up): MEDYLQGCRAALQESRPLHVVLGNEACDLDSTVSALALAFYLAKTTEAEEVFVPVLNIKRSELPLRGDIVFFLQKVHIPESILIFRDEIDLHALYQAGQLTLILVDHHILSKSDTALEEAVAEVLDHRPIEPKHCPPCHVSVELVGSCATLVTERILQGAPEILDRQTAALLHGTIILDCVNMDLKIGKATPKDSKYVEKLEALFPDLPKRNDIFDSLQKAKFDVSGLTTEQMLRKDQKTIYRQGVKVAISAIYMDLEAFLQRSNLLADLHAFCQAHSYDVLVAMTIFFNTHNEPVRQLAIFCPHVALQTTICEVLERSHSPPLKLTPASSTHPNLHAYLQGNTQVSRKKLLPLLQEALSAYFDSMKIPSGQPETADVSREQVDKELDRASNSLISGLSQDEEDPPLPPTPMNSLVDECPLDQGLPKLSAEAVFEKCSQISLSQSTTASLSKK
# UniProt Q13523, sequence (Q13523 whole entry, looked up): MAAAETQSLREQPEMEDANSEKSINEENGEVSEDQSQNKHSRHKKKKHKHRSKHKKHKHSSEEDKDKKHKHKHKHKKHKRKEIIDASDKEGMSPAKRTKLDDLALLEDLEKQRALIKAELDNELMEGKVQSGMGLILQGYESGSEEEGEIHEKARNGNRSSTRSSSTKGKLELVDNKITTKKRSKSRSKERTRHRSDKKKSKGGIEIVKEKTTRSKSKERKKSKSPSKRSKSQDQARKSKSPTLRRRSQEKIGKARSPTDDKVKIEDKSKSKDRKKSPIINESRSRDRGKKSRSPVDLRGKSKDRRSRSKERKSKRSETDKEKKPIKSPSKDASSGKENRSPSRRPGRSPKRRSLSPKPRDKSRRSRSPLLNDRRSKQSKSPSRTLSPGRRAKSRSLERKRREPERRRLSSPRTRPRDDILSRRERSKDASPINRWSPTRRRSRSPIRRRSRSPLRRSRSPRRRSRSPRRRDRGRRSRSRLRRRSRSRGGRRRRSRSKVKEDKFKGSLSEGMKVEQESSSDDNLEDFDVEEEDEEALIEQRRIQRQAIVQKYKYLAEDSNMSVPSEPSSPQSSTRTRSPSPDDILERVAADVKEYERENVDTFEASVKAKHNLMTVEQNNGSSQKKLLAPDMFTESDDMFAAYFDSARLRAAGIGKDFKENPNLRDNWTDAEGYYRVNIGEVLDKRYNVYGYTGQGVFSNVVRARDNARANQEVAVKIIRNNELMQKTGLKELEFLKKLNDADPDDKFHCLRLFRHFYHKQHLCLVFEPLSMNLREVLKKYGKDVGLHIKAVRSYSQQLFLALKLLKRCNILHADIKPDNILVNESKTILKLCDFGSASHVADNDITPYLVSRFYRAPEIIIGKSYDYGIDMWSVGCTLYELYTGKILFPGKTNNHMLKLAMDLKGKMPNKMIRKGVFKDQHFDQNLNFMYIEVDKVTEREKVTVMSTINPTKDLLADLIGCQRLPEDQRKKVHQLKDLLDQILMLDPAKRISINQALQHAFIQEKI
# UniProt P35227, sequence (P35227 whole entry, looked up): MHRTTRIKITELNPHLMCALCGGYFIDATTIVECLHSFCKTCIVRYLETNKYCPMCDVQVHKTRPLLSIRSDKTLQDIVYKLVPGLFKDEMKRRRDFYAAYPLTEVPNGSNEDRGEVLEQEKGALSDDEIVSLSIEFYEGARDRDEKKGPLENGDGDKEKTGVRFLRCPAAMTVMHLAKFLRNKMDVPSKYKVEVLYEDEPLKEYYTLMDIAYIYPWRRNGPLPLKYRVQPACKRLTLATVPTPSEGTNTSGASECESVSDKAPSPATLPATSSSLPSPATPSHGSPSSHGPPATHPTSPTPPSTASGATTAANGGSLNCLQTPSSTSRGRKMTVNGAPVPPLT
# UniProt Q9UMR5, sequence (Q9UMR5 whole entry, looked up): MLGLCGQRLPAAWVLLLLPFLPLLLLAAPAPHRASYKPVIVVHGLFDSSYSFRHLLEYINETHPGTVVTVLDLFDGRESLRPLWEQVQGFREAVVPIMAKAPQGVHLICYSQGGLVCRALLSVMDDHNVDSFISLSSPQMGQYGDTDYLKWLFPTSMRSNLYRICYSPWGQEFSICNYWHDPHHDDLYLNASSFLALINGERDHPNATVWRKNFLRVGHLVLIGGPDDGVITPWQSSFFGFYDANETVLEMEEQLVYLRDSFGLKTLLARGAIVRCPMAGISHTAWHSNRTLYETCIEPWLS
# UniProt P10644, sequence (P10644 whole entry, looked up): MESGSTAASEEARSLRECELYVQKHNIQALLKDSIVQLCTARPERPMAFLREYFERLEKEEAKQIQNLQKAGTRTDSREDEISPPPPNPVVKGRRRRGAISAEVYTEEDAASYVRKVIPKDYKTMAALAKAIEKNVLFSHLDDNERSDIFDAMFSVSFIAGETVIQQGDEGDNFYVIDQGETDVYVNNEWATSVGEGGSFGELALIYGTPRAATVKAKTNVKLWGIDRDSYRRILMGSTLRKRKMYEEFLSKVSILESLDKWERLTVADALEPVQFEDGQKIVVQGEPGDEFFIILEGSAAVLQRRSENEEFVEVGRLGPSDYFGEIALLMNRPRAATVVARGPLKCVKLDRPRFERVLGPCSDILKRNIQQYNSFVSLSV
# UniProt P49585, sequence (P49585 whole entry, looked up): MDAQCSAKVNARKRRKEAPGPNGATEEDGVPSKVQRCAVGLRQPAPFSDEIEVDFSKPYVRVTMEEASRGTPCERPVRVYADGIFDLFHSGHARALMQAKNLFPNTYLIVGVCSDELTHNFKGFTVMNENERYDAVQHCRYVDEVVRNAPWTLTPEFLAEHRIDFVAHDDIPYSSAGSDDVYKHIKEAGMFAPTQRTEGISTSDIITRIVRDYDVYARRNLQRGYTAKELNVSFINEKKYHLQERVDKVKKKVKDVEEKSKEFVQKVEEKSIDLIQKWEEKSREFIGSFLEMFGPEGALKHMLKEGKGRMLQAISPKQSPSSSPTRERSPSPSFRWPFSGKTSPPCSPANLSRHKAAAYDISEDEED
# UniProt Q15185, sequence (Q15185 whole entry, looked up): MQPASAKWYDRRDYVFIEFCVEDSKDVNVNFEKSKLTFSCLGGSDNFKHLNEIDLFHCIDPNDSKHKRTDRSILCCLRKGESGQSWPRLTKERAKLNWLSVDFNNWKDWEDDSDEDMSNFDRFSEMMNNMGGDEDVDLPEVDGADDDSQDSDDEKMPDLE
# UniProt Q8WWY3, sequence (Q8WWY3 whole entry, looked up): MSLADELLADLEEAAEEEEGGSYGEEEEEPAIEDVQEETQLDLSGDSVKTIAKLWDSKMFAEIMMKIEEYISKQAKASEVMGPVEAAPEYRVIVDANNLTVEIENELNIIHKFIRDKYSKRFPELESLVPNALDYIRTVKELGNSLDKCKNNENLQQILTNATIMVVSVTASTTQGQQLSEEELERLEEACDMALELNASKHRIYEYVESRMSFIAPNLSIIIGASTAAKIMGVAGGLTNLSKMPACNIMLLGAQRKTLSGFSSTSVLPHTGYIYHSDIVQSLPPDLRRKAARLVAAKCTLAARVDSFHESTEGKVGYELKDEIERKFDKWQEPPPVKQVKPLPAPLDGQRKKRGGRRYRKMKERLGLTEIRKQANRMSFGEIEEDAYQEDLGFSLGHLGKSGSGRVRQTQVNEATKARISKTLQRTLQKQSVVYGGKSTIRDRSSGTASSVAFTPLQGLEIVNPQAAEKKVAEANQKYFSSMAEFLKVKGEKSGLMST
# UniProt P49643, sequence (P49643 whole entry, looked up): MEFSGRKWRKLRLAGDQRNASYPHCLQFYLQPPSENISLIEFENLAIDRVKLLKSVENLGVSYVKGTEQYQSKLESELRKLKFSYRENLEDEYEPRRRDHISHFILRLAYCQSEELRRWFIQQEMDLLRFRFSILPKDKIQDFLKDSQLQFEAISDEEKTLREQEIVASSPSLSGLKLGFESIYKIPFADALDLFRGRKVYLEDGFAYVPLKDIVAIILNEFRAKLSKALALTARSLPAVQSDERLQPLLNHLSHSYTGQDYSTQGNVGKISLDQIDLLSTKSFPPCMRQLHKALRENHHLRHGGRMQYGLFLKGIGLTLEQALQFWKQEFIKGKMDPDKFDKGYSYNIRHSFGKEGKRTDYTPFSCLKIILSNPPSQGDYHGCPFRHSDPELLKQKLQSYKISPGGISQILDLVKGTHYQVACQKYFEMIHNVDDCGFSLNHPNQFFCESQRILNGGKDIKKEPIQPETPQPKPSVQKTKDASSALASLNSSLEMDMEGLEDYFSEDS
# UniProt Q8NAV1, sequence (Q8NAV1 whole entry, looked up): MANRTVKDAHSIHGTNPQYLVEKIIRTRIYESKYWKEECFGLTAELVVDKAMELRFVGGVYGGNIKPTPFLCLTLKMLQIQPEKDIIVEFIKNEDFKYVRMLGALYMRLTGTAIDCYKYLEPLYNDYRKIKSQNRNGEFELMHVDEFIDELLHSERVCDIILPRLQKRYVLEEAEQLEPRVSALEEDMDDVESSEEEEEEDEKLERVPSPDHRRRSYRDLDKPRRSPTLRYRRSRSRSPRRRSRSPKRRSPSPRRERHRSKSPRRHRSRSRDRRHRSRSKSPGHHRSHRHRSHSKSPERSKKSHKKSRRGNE
Target,log2 fold change [1],log2 fold change [2],log2 fold change [3],log2 fold change [4],log2 fold change [5],log2 fold change [6],log2 fold change [7],log2 fold change [8],log2 fold change [9],log2 fold change [10]
PLCB3 (UniProt Q01970),-0.013,-0.026,-0.017,0.014,-0.064,-0.138,-0.003,0.01,-0.022,0.004
PRPF4B (UniProt Q13523),-0.126,-0.015,-0.263,-0.001,0.138,-0.029,0.077,0.099,-0.006,-0.209
PRPF31 (UniProt Q8WWY3),-0.066,-0.028,-0.3,0.069,-0.144,-0.387,0.004,0,-0.016,-0.271
PRG4 (UniProt Q92954),-0.072,-0.005,0,0.011,0.059,0.29,0.054,-0.068,0.039,-0.127
PCGF2 (UniProt P35227),-0.077,-0.101,-0.164,-0.036,0,-0.095,0.065,-0.075,-0.119,0.107
PCYT1A (UniProt P49585),0.081,-0.032,-0.007,-0.072,-0.019,-0.163,0.084,-0.005,0.116,-0.137
PRKAR1A (UniProt P10644),-0.068,0.035,-0.049,0.268,0.041,-0.149,0.041,0.131,-0.084,-0.127
PEX7 (UniProt O00628),0.03,-0.092,-0.106,-0.064,-0.057,-0.006,0.003,-0.034,0.025,0.033
PRPF38A (UniProt Q8NAV1),0.011,-0.051,-0.237 (active),0.03,0.012,-0.029,0.005,0.027,0.045,-0.014
PPIL2 (UniProt Q13356),-0.097,-0.048,-0.077,0,-0.081,-0.044,0.096,-0.063,-0.043,0.062
PTGES3 (UniProt Q15185),0.04,0,-0.01,0.017,-0.103,-0.247,-0.079,-0.081,0.008,-0.202
PRUNE1 (UniProt Q86TP1),0.049,-0.058,0.012,0.017,-0.037,-0.129,0.04,0.08,-0.019,-0.021
PRIM2 (UniProt P49643),-0.043,-0.04,-0.065,-0.058,-0.265,-0.213,0.074,0.005,0,0.059
POLR2B (UniProt P30876),-0.095,-0.002,0.262 (active),0.066,-0.047,0.08,0.03,0.037,-0.031,0.03
PPT2 isoform 3 (UniProt Q9UMR5),0.078,0.036,-0.04,0.052,0.006,-0.17,-0.014,-0.041,-0.012,0.037
